This is a sample that favours compounds with a hit; in the whole collection about 3.2% have one here.
GDH-TPI inh – counter-screen for M. tuberculosis FBA inhibitors: GDH-TPI coupled enzymes | GDH-TPI coupled enzyme counterscreen, NADH absorbance | inhibition, % at 4.8 µM | 360,000 tested, 1.2% active | AID 588335; in the data active = inhibition above about 30%
TcdB GH inh – TcdB glycohydrolase inhibition. P18177. TcdB glycohydrolase enzymatic assay, plate reader. inhibition, % at 9.99 µM. 350,000 tested, 0.24% active; in the data active = inhibition above about 10%
PrPC TRFRET – reduces human prion protein on the cell surface; cell surface PrPC, TR-FRET read-out; inhibition, % at 13.8 µM; AID 720596; 370,000 tested, 0.43% active; in the data active = inhibition above about 24%
Mtb FBA inh – inhibits M. tuberculosis FBA enzyme | P9WQA3 | purified M. tuberculosis FBA, fluorescence read-out | inhibition, % at 1 µM | 360,000 tested, 2.3% active | AID 588726; in the data active = inhibition above about 27%
Target sequence (P9WQA3 whole entry, looked up): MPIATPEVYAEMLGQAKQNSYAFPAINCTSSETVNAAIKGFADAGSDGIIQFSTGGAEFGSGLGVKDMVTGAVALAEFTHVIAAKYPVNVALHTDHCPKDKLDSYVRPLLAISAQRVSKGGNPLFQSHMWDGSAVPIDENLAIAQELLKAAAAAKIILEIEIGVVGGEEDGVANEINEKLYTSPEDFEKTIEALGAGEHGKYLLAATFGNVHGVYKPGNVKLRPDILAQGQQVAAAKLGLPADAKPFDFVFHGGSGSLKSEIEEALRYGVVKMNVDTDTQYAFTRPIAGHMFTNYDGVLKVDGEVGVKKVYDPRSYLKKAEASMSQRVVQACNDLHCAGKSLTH
Y pestis TopoI – blocks Yersinia pestis topoisomerase I activity; Y. pestis Topo-I cleavage product accumulation, plate reader; activity, % at 10 µM; 360,000 tested, 0.064% active; AID 504884; in the data active = activity above about 50%, passing the limit was not always enough
Hits are given with their value; 0 = inactive; - = no result shown; + = active, no number.

SMILES	GDH-TPI inh	TcdB GH inh	PrPC TRFRET	Mtb FBA inh	Y pestis TopoI
C[C@@H]1CN([C@H](C)CO)C(=O)c2cccc(NC(=O)C3CCOCC3)c2O[C@@H]1CN(C)S(=O)(=O)c1cn(C)cn1	-	0	-	-	-
CNC[C@H]1Oc2ncc(-c3ccc(C)cc3)cc2C(=O)N([C@@H](C)CO)C[C@H]1C	-	0	-	-	-
Cc1cc(C(=O)Nc2cccc3c2O[C@H](CN(C)Cc2ccc(-c4ccccc4)cc2)[C@@H](C)CN([C@@H](C)CO)C3=O)n(C)n1	-	0	-	-	-
CC(=O)Nc1cccc(-c2nc3ccccc3o2)c1	0	0	0	0	0
CCCC(=O)Nc1nnc(S(=O)(=O)N(C)Cc2ccco2)s1	0	-	-	0	0
O=C1N/C(=C\c2ccc(O)cc2)C(O)=C1C=NCc1ccccc1	37	-	0	0	0
O=C(C[C@H]1CC[C@@H]2[C@H](COC[C@H](O)CN2Cc2cocn2)O1)NCc1cccc(F)c1	-	0	-	-	-
CC(=O)N(C)C[C@H]1Oc2cc(C#CC(C)(C)O)ccc2S(=O)(=O)N([C@H](C)CO)C[C@@H]1C	-	0	-	-	-
C[C@@H]1CCCCO[C@@H](CN(C)Cc2ccncc2)[C@H](C)CN([C@@H](C)CO)C(=O)c2cc(NC(=O)Nc3ccc4c(c3)OCO4)ccc2O1	-	0	-	-	-
O=C1NC(=S)SC1=Cc1ccccc1Cl	42	0	0	0	0
Cc1cccc(C(=O)N/N=C2\CS(=O)(=O)N(C)c3ccsc32)c1	0	0	0	0	0
c1ccc2c(c1)CC/C2=N/Nc1nc2ccccc2[nH]1	48.8	-	0	0	0
Nc1nnc(-c2ccccc2Cl)s1	0	-	0	0	0
CCc1nn(CC(=O)NCCN2CCOCC2)c(=O)c2cc3c(OC)cccc3n12	0	0	0	+	0
COc1ccc(NC(=O)N(C)C[C@H]2Oc3c(NC(=O)Nc4cccc5ccccc45)cccc3C(=O)N([C@@H](C)CO)C[C@@H]2C)cc1	-	0	-	-	-
COc1ccc(NC(=O)CSc2nncs2)cc1S(N)(=O)=O	0	0	0	0	0
N#Cc1nc(-c2cccs2)oc1NCc1ccc(Cl)cc1	0	-	0	+	0
C[C@H](CO)N1C[C@H](C)[C@@H](CN(C)C(=O)NC2CCCC2)Oc2ncc(-c3ccccc3F)cc2C1=O	-	0	-	-	-
C[C@H]1CN([C@@H](C)CO)C(=O)Cc2cc(NC(=O)NC3CCCCC3)ccc2O[C@@H]1CN(C)CC1CC1	-	0	-	-	-
CNC[C@@H]1OCCCC[C@H](C)Oc2ccc(NC(=O)Nc3ccc(F)cc3)cc2C(=O)N([C@@H](C)CO)C[C@H]1C	-	0	-	-	-
COCCn1c(=N)c(S(=O)(=O)c2ccc(F)cc2)cc2c(=O)n3cccc(C)c3nc21	0	0	0	0	0
Nc1ccc(C(=O)N/N=C/c2c[nH]c3ccccc23)cc1	40.8	0	0	0	0
CCCCc1cc(=O)oc2cc(OC(C)C(=O)NCc3ccccn3)c(Cl)cc12 (stereo unspecified)	0	0	0	0	0
Cc1ccc(NC(=O)CN(C)CC(=O)N(C)Cc2ccccc2)cc1	0	0	0	0	0
CCOc1ccc(C(=O)Nc2nnc(S(=O)(=O)N(C)Cc3ccco3)s2)cc1	39	0	0	0	0
SMILES	GDH-TPI inh	TcdB GH inh	PrPC TRFRET	Mtb FBA inh	Y pestis TopoI
CCCOc1ccc(-c2nc(C#N)c(NCC3CCCO3)o2)cc1 (stereo unspecified)	0	-	0	121	0
CC(C)NC(=O)N(C)C[C@@H]1Oc2cc(-c3ccccc3F)ccc2S(=O)(=O)N([C@@H](C)CO)C[C@@H]1C	-	0	-	-	-
CC(=O)N=c1c(C#N)cc2c(=O)n3cccc(C)c3nc2n1Cc1ccco1	0	0	0	+	0
Cc1noc(C)c1NC(=O)N(C)C[C@@H]1Oc2ccc(NC(=O)NC3CCCCC3)cc2CC(=O)N([C@@H](C)CO)C[C@H]1C	-	0	-	-	-
COc1cc(NC(=O)c2ccc3c(c2)OCO3)ccc1NC(=O)c1ccco1	41.8	-	0	0	0
C[C@@H]1CCCCO[C@H](CN(C)C(=O)NC2CCCCC2)[C@H](C)CN([C@H](C)CO)C(=O)c2cc(NS(=O)(=O)c3ccccc3)ccc2O1	-	0	-	-	-
Cc1noc(C)c1NC(=O)N[C@@H]1CC[C@@H](CCNC(=O)C2CC2)O[C@H]1CO	-	0	-	-	-
O=C(NN=Cc1ccc(O)cc1)C(=O)NN=Cc1ccc(O)cc1	68	0	0	0	0
N#Cc1cccc(C(c2nnnn2C2CCCC2)N2CCC(Cc3ccccc3)CC2)c1 (stereo unspecified)	0	0	0	0	0
NC(=S)N/N=C/c1c[nH]c2ccccc12	55.8	0	0	0	0
CS(=O)(=O)N1CCN(C(=O)c2cc(-c3cccs3)nc3ccccc23)CC1	31	-	0	125	0
C[C@@H]1CN([C@@H](C)CO)C(=O)c2cc(NS(=O)(=O)c3ccc(F)cc3)ccc2O[C@@H](C)CCCCO[C@H]1CN(C)C(=O)c1ccncc1	-	0	-	-	-
COCCn1c(C)cc(/C=C2\NC(=S)N(C)C2=O)c1C	36	0	0	0	0
O=C(N/N=C\c1ccc(Cl)s1)c1cccs1	32.7	-	0	0	0
COc1ccc(/C=C/C(=O)Nc2nc(C)c(C(=O)N(C)C)s2)cc1OC	34	0	0	0	0
COc1ccc(-c2cc(=O)c3ccccc3o2)cc1	32.4	0	0	+	0
CO[C@H]1CN(C)C(=O)c2cc(C#N)ccc2OC[C@@H]2O[C@H](CC[C@H]2OC)CCN(C)C(=O)[C@@H]1C	-	0	-	-	-
COc1ccc(C(=O)Nc2ccc(-c3ccc(C)o3)cc2)cc1S(=O)(=O)N1CCOCC1	37.9	-	0	0	0
O=[N+]([O-])c1cc([N+](=O)[O-])c(N2CCOCC2)cc1NCc1ccccc1	31.0	-	0	0	0
COc1ccc(C(=O)/C=C/N(C)C)cc1	45	-	0	0	0
CCOC(=O)c1nc2sc(C)c(C)c2c(=O)[nH]1	0	0	0	126	0
O=C1NC(=O)N(Cc2ccc(F)cc2)C(=O)/C1=C\c1ccc(N2CCCC2)cc1	33.2	0	0	0	0
Cc1c(NC(=S)NC(=O)c2ccc(-c3ccc(Cl)cc3)o2)cccc1C(=O)O	32.4	0	0	0	0
CCN1C(=O)c2cccc3c(S(=O)(=O)NCC4CCCO4)ccc1c23 (stereo unspecified)	0	0	0	0	0
C[C@H]1CN([C@@H](C)CO)C(=O)c2cc(NC(=O)CCC(F)(F)F)ccc2O[C@@H]1CN(C)CC1CC1	-	0	-	-	-
SMILES	GDH-TPI inh	TcdB GH inh	PrPC TRFRET	Mtb FBA inh	Y pestis TopoI
Cc1ccc(/C=C/C(=O)Nc2nnc(C)s2)o1	32	-	0	0	0
C[C@@H]1CN([C@@H](C)CO)C(=O)c2c(c3ccccc3n2C)-c2ccccc2CO[C@@H]1CN(C)C(=O)c1ccc(F)cc1	-	0	-	-	-
O=C(C[C@@H]1CC[C@@H]2[C@H](COC[C@@H](O)CN2C(=O)c2ccccn2)O1)NC1CCC1	-	27	-	-	-
O=C(NNc1cccc([N+](=O)[O-])c1)/C(=C\c1cccnc1)NC(=O)c1ccccc1	44	0	0	0	0
CNC[C@@H]1OCCCC[C@H](C)Oc2ccc(NC(=O)c3ccccc3)cc2C(=O)N([C@@H](C)CO)C[C@H]1C	-	0	-	-	-
COCC(C)OC(=O)c1c(N)n(Cc2ccco2)c2nc3ccccc3nc12 (stereo unspecified)	0	-	0	130	0
CCCCC(=O)Nc1ccc2c(c1)nc1n2CCOC1	0	-	0	0	0
CC1Cc2cc(/C(O)=C3/C(=O)C(=O)N(CCCn4ccnc4)C3c3ccc(F)cc3)ccc2O1 (stereo unspecified)	32	0	0	0	0
C[C@H](CO)N1C[C@H](C)[C@H](CN(C)Cc2ccc(C(=O)O)cc2)Oc2c(cccc2N(C)C)C1=O	-	0	-	-	-
Cc1ccc(S(=O)(=O)Nc2ccc3c(c2)CC(=O)N([C@H](C)CO)C[C@H](C)[C@@H](CN(C)Cc2ccccc2)O3)cc1	-	0	-	-	-
COCCNC(=O)/C(C#N)=C/c1cc(C)n(-c2ccc(C)cc2)c1C	31	0	0	0	0

Bioassay records deposited in PubChem BioAssay by several laboratories.
